Each structure is given as a SMILES string. Activity calls are given as the source filed them.

The nature of assay [1]: E. coli DRC41 culture turbidity changes, primary screen, E. coli filamentation inducer project, strain DRC41, OD650, 48 h (AID 1152).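 Further: E. coli MC1000 strain DRC41 lacking acrAB efflux pump and sulA.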 Particulars: E. coli DRC41 (acrAB sulA), higher = more signal, called active from +8 up or from −8 down.
Assay [2] can be described thus: small-molecule binders of probe aLefty1, primary screen, biochemical, small-molecule microarray, 635/667 nm fluorescence (AID 1153).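 Further: score merges spot fluorescence with signal-to-noise ratio from the scanned slide images.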 The note with it: higher = more signal.
Assay [3] in a line: PSAC antagonists in infected red cells, primary screen, cell-based, P. falciparum Indochina, OD700, 1 h (AID 1154). Particulars: P. falciparum Indochina infected RBC osmotic lysis, higher = more signal, called active from +8 up or from −8 down.
Assay [4] is described as follows: PSAC antagonists in infected red cells, primary screen, cell-based, P. falciparum Indochina, OD700, 2 h (AID 1155).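 Further: lysis reports solute entry through the parasite surface anion channel PSAC; channel blockers reduce lysis of infected cells.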 Particulars: P. falciparum Indochina infected erythrocytes, osmotic lysis OD700; higher = more signal, called active from +8 up or from −8 down.
A short description of assay [5]: osmotic lysis modulators in infected erythrocytes, primary screen, PSAC antagonist project, cell-based, P. falciparum Indochina, OD700, 3 h (AID 1156). Particulars: higher = more signal, called active from +8 up or from −8 down.
Assay [6] can be described thus: PSAC antagonists in infected red cells, primary screen, cell-based, P. falciparum Indochina, OD700, 18 h (AID 1157). Particulars: P. falciparum Indochina infected erythrocytes, osmotic lysis OD700, 18 h; higher = more signal, called active from +8 up or from −8 down.
A short description of assay [7]: modulators of S6 phosphorylation in cells, primary screen, cell-based, A549, cytoblot, luminescence, serum-stimulated (AID 1158).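 Further: serum-stimulated A549 lung adenocarcinoma cells; signal is phosphorylated S6 detected by cytoblot immunostaining with HRP secondary.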 The note with it: A549 phospho-S6 cytoblot, 5 h, higher = more signal.
Assay [8] addresses NADPH oxidase 2 (Homo sapiens) (UniProt P04839). Kind of assay: NOX2-dependent H2O2 signal modulators, primary screen, NOX inhibitor project, cell-based, HEK293-NOX2, PMA-stimulated, Amplex Red fluorescence (AID 1159). Further: test concentration not given here. The note with it: 45 min, higher = more signal, called active from +8 up or from −8 down.
In assay [9] the target is NADPH oxidase 4 (Homo sapiens) (UniProt Q9NPH5). Kind of assay: NOX4-dependent H2O2 signal modulators, primary screen, NOX inhibitor project, cell-based, HEK293-NOX4, tetracycline-induced, Amplex Red fluorescence (AID 1160). Particulars: 45 min, higher = more signal, called active from +8 up or from −8 down.
Sequence of NADPH oxidase 4 (Homo sapiens) (Q9NPH5 whole entry, looked up): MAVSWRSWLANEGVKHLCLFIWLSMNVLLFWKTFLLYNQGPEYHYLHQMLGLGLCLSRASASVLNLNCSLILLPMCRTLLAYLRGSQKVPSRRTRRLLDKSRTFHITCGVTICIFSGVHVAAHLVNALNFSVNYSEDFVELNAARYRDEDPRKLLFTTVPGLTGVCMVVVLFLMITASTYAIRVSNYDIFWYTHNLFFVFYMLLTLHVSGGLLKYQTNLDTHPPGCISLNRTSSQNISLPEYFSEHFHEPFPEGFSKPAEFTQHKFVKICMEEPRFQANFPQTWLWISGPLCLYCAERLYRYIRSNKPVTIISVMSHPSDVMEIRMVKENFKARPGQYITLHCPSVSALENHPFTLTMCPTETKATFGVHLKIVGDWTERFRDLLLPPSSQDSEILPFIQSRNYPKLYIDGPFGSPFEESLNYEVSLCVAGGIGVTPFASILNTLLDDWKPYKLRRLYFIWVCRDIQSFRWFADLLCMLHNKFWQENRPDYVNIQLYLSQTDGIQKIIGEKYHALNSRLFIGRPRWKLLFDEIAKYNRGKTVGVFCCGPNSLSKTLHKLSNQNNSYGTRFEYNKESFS
The target in assay [10] is NADPH oxidase 5 (Homo sapiens) (UniProt Q96PH1). The assay can be described thus: NOX5-dependent H2O2 signal modulators, primary screen, NOX inhibitor project, cell-based, HEK293-NOX5, Amplex Red fluorescence (AID 1161). The note with it: HEK293-NOX5, ionomycin, 45 min, higher = more signal.
Sequence of NADPH oxidase 5 (Homo sapiens) (Q96PH1 whole entry, looked up): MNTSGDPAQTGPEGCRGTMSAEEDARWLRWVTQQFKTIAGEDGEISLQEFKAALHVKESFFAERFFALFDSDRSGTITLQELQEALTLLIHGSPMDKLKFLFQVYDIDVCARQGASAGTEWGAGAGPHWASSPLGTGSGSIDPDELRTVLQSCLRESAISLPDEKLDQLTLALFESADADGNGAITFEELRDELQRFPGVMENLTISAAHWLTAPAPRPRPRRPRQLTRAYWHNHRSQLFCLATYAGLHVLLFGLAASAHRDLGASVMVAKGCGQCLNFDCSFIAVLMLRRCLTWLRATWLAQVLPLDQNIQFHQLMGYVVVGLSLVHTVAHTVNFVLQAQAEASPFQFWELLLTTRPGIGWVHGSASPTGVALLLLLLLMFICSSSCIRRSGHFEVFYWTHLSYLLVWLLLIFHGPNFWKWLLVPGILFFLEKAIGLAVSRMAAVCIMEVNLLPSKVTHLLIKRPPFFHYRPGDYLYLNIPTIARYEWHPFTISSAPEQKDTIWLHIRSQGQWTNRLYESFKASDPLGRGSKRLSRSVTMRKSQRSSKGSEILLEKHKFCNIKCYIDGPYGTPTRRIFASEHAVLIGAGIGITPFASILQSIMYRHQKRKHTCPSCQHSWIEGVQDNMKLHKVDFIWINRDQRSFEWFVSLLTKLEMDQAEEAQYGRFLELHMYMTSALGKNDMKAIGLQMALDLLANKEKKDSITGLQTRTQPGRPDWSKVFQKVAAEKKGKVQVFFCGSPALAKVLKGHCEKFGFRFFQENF
Assay [11] can be described thus: A549 cell viability effects, profiling panel, calcein-AM fluorescence, 48 h, basal (AID 1162). Further: test concentration not given here. The note with it: higher = more signal.
Assay [12] is described as follows: adipocyte viability effects, profiling panel, cell-based, 3T3-L1 adipocytes, calcein-AM fluorescence, 48 h, basal (AID 1163). Further: test concentration not given here. The note with it: 3T3-L1 adipocytes viability, higher = more signal.
Assay [13] is described as follows: HepG2 cell viability effects, profiling panel, calcein-AM fluorescence, 48 h, basal (AID 1164). Further: test concentration not given here. The note with it: higher = more signal.
A short description of assay [14]: MM1S cell viability effects, profiling panel, calcein-AM fluorescence, 48 h, basal (AID 1165).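 Further: viability of MM1S multiple myeloma cells under basal unstimulated conditions; test concentration not given here.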 The note with it: higher = more signal.
Assay [15] in a line: basal RPMI8226 viability, no added stimulus, profiling panel, cell-based, calcein-AM fluorescence, 48 h, PK04 Diversity Set (AID 1166).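 Further: cells grown under basal conditions without added stimulus; test concentration not given here.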 Particulars: RPMI8226 myeloma viability, higher = more signal.
A short description of assay [16]: basal HepG2 mitochondrial membrane potential changes, profiling panel, cell-based, JC-1 fluorescence, 24 h, 100 nL compound (AID 1167). Further: test concentration not given here. Particulars: higher = more signal.
A short description of assay [17]: basal 3T3-L1 adipocyte mitochondrial potential changes, profiling panel, cell-based, JC-1 fluorescence, 3T3-L1 adipocytes, 24 h, 100 nL compound (AID 1168). Further: test concentration not given here. Particulars: JC-1 mitochondrial fluorescence, higher = more signal, called active from +8 up or from −8 down.
Assay [18] in a line: basal RPMI8226 mitochondrial membrane potential changes, profiling panel, cell-based, JC-1 fluorescence, 24 h, 100 nL compound (AID 1169). Further: test concentration not given here. The note with it: RPMI8226 myeloma, JC-1 mitochondrial potential fluorescence, higher = more signal.
A short description of assay [19]: basal MM1S mitochondrial membrane potential changes, profiling panel, cell-based, JC-1 fluorescence, 24 h, 100 nL compound (AID 1170). Further: test concentration not given here. The note with it: higher = more signal.
Assay [20] is described as follows: A549 lung cancer cell viability effects, profiling panel, resazurin fluorescence, 24 h, PK04 Diversity Set (AID 1171). Further: test concentration not given here. The note with it: higher = more signal, called active from +8 up or from −8 down.

Sequence of NADPH oxidase 2 (Homo sapiens) (P04839 whole entry, looked up): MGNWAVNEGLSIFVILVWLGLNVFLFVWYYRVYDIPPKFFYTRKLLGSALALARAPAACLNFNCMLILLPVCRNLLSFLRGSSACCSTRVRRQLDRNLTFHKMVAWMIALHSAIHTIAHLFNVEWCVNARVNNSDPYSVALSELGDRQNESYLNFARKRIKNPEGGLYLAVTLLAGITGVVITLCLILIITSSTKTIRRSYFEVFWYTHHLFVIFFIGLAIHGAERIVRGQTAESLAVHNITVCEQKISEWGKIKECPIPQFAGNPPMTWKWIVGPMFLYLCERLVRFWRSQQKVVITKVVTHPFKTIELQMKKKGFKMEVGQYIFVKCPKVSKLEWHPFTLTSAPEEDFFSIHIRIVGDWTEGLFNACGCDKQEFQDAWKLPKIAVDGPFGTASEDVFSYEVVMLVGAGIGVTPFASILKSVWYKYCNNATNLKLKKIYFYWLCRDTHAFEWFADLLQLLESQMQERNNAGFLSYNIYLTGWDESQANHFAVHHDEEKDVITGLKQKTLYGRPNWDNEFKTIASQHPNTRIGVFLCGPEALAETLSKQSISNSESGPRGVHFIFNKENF

Turning to `O=C1OCC=C[C@H]2OC34C=CCN(c5ccc6ccccc6c5)C(=O)[C@H]3N(CCO)C(=O)[C@@H]4[C@@H]12` (stereo not given in full), the z-score is -0.773 (inactive) in [1]; 1.33 (inactive) in [3]; 0.796 (inactive) in assay [4]; 0.547 (inactive) in [5]; 0.552 (inactive) in [6]; -0.572 in assay [7]. In addition, the z-score in [8] is 1.53 (inactive); in [9], 1.05 (inactive); in assay [10], 1.46; in [11], 0.594; in [12], -0.355; in [13], 0.379. For the same molecule, the z-score in [14] was -0.102; in assay [15] it was -0.29; in assay [16], -0.542; in [17] it was -0.252 (inactive); in assay [18], 1.02; in assay [19] it was -0.161. Besides, the z-score in assay [20] was -0.0805 (inactive). For the same molecule, the composite z-score in [2] is 0.235.
With `COCCOC(=O)N1C(=O)[C@@]2(c3ccccc31)[C@H](C(=O)N1CCCCCCC1)[C@H]1C(=O)O[C@H](c3ccccc3)[C@H](c3ccccc3)N1[C@@H]2c1ccccc1OCCO`, the z-score is -0.946 (inactive) in assay [1]; 1.49 (inactive) in assay [3]; 0.529 (inactive) in assay [4]; 0.537 (inactive) in assay [5]; 0.49 (inactive) in assay [6]; -0.408 in assay [7]. Also, the z-score in assay [8] is 0.966 (inactive); in assay [9] it was 0.739 (inactive); in [10] it was 1.24; in assay [11], -0.501; in assay [12] it was 0.293; in assay [13], 0.603. Also, the z-score in assay [14] was -0.252; in [15], -1.84; in [16], -0.114; in assay [17], -0.226 (inactive); in assay [18], -1.1; in assay [19], -1.04. For the same molecule, the z-score in assay [20] was -0.467 (inactive). Besides, the composite z-score in assay [2] came out at 2.79.
In the case of `CCCCCN1CC=CC23O[C@@H]4C=CCCOC(=O)C4[C@H]2C(=O)N(CCCO)[C@@H]3C1=O` (stereo not given in full), the z-score in [1] is 2.03 (inactive); in assay [3], -0.235 (inactive); in assay [4], -1.49 (inactive); in assay [5], 1.17 (inactive); in assay [6], -1.02 (inactive); in [7], 0.655. Also, the z-score in assay [8] was -1.16 (inactive); in assay [9] it was -1.08 (inactive); in assay [10], -0.705; in [11] it was -0.55; in assay [12], 0.133; in [13] it was -0.904. Further, the z-score is 0.0357 in [14]; -0.0158 in [15]; -0.639 in [16]; -0.361 (inactive) in [17]; -0.606 in assay [18]; 0.00824 in assay [19]. For the same molecule, the z-score in [20] is -0.0645 (inactive). The molecule further displayed a composite z-score in assay [2] of -0.151.
Take `COC(=O)c1c(CC[C@@H](CO)NC(=O)Nc2ncn[nH]2)oc(C(=O)Cc2ccccc2)c1C(=O)OC`: the z-score in assay [1] is -0.862 (inactive); in assay [3], 0.658 (inactive); in assay [4], 0.22 (inactive); in assay [5] it was -0.641 (inactive); in assay [6], 0.0651 (inactive); in [7], 0.0642. Further, the z-score is -1.16 (inactive) in assay [8]; -0.331 (inactive) in [9]; -0.53 in assay [10]; -0.0782 in [11]; -0.927 in assay [12]; -0.314 in assay [13]. In addition, the z-score in [14] was 0.226; in assay [15], 0.343; in assay [16] it was -0.808; in assay [17], 0.765 (inactive); in assay [18] it was 0.0444; in assay [19], -0.286. Further, the z-score in assay [20] was 0.199 (inactive). In addition, the composite z-score in assay [2] was 0.0751.
Turning to `COC(=O)[C@@]1(Cc2ccc(OC)cc2)[C@H]2c3cc(C(=O)N4CCCC4)n(CCN4CCOCC4)c3C[C@H]2CN1C(=O)c1ccccc1`, the z-score in assay [1] was -0.861 (inactive); in [3], 0.32 (inactive); in [4] it was -0.288 (inactive); in [5] it was 0.366 (inactive); in assay [6], 0.225 (inactive); in [7], -0.286. Moreover, the z-score is 0.99 (inactive) in [8]; -0.245 (inactive) in [9]; -3.66 in assay [10]; -1.35 in [11]; 0.077 in assay [12]; 0.707 in assay [13]. For the same molecule, the z-score in assay [14] was 0.847; in assay [15] it was -1.16; in assay [16] it was 2.52; in assay [17], 0.642 (inactive); in [18] it was 0.28; in assay [19] it was -0.936. In addition, in assay [20], the z-score was 0.0452 (inactive). Moreover, the composite z-score in assay [2] stood at 2.2.
Take `COC(=O)[C@@]1(Cc2ccc(F)cc2)[C@H]2c3cc(C(=O)N(C)C)n(Cc4ccccn4)c3C[C@H]2CN1C(=O)c1ccccc1`: the z-score is -1.37 (inactive) in assay [1]; 0.755 (inactive) in [3]; -0.692 (inactive) in assay [4]; 0.336 (inactive) in assay [5]; -1.68 (inactive) in assay [6]; 0.388 in assay [7]. The z-score in [8] was 0.467 (inactive); in assay [9] it was 1.2 (inactive); in assay [10], -2.82; in assay [11], -1.48; in assay [12], 0.311; in assay [13] it was 0.291. In addition, the z-score is 0.263 in assay [14]; -0.519 in assay [15]; -0.21 in assay [16]; -0.858 (inactive) in assay [17]; -0.715 in assay [18]; -1.01 in assay [19]. Further, the z-score in assay [20] is 0.45 (inactive). Also, the composite z-score in assay [2] turned out to be 1.13.
For `O=C1O[C@H](c2ccccc2)[C@H](c2ccccc2)N2[C@H]1[C@@H](C(=O)NC[C@H](O)c1ccccc1)[C@]1(C(=O)Nc3ccc(C#CC4(O)CCCCCC4)cc31)[C@H]2c1ccccc1OCCO`, the z-score in [1] was 0.0511 (inactive); in assay [3] it was 3.8 (inactive); in [4], 2.21 (inactive); in [5] it was -0.957 (inactive); in assay [6], 2.07 (inactive); in [7], -0.0056. In addition, the z-score is 0.65 (inactive) in assay [8]; 0.267 (inactive) in assay [9]; 1.39 in assay [10]; -0.509 in assay [11]; 0.0001 in [12]; -4.63 in assay [13]. Further, the z-score in [14] was -3.33; in assay [15], -4.19; in assay [16], -2.67; in assay [17] it was 3.14 (inactive); in [18], -0.99; in [19], -2.01. Also, the z-score in [20] was -1.39 (inactive). For the same molecule, the composite z-score in [2] came out at 0.701.
`COC(=O)[C@@]1(Cc2ccc(F)cc2)[C@H]2c3cc(C(=O)N(C)C)n(CCCNc4ccc(C(F)(F)F)cc4Cl)c3C[C@H]2CN1C(=O)c1ccccc1`: the z-score in [1] is -1.74 (inactive); in assay [3] it was 1.36 (inactive); in [4], 0.986 (inactive); in assay [5] it was 0.277 (inactive); in assay [6] it was 1.33 (inactive); in assay [7] it was -0.0991. Further, the z-score in assay [8] was 0.844 (inactive); in assay [9] it was 0.619 (inactive); in assay [10], 0.897; in [11], -1.34; in assay [12] it was -0.851; in assay [13], -0.136. Besides, the z-score in assay [14] was -0.84; in [15], -4.32; in [16], 2.61; in assay [17], 0.391 (inactive); in assay [18], -0.777; in assay [19], -2.12. In assay [20], the z-score was -1.85 (inactive). Moreover, the composite z-score in assay [2] came to 0.634.

Values taken from PubChem BioAssay.
